{
  "source": "the supplement of paper PMC3334620",
  "note": "The full ranking holds about 33,000 sequences; the median of “E-score (-0.5 to 0.5)” is about -0.036, and the highest 2% start at about 0.37. The full list was thinned out, with the highest values kept by preference.",
  "data": [
    {"biological_target": "T1, Yer064c (UniProt P40041)", "T1 sequence": "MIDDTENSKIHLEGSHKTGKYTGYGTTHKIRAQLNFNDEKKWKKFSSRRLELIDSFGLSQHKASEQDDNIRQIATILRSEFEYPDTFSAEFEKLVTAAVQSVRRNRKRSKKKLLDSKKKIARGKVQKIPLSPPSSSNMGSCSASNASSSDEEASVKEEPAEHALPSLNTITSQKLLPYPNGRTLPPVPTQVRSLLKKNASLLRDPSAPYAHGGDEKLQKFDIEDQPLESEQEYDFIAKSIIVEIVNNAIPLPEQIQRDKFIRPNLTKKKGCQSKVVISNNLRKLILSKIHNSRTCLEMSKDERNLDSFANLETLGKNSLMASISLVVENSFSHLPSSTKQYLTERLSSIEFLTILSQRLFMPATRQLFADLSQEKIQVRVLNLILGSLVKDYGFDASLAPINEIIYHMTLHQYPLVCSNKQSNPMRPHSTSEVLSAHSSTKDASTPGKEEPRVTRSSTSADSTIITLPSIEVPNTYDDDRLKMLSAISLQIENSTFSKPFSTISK", "assay": "PBM E-score (8-mer binding enrichment) (E-score (-0.5 to 0.5)); higher = stronger / more preferred TF binding", "details": "protein concentration: 200 nM; construct: GST-full length", "protocol": "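Universal 'all 10-mer' protein binding microarrays (Agilent AMADID 015681) probed with GST-tagged S. cerevisiae TFs (full-length or DBD) made by in vitro transcription/translation (PURExpress), about 100-200 nM. Bound TF was detected with fluorescent anti-GST. Each ungapped 8-mer (which stands for itself and its reverse complement) is scored by the PBM enrichment score (E-score), a modified Wilcoxon-Mann-Whitney statistic from -0.5 to +0.5, computed with the Universal PBM Analysis Suite. Scale: above 0.35 generally sequence-specific binding.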", "values": [
      {"sequence": "AACTCACG", "PBM E-score": 0.211},
      {"sequence": "ACTCACAC", "PBM E-score": 0.364},
      {"sequence": "CACTCCCA", "PBM E-score": 0.0058},
      {"sequence": "AATGAGAC", "PBM E-score": 0.257},
      {"sequence": "GTGATTGA", "PBM E-score": 0.401},
      {"sequence": "CCACTCAC", "PBM E-score": -0.0373},
      {"sequence": "GCGAGTCC", "PBM E-score": 0.262},
      {"sequence": "ATTTAGTG", "PBM E-score": 0.127},
      {"sequence": "CTTGAGTA", "PBM E-score": 0.233},
      {"sequence": "CGTGACAA", "PBM E-score": -0.253},
      {"sequence": "CTATAGTC", "PBM E-score": 0.37},
      {"sequence": "GCTAGTCA", "PBM E-score": 0.448},
      {"sequence": "GCCGTCGA", "PBM E-score": -0.0942},
      {"sequence": "TCCAGCCA", "PBM E-score": -0.198},
      {"sequence": "GATCGTAA", "PBM E-score": -0.068},
      {"sequence": "GCGCGGAC", "PBM E-score": 0.0396},
      {"sequence": "GCTCATCA", "PBM E-score": 0.184},
      {"sequence": "AAGAGTCA", "PBM E-score": 0.489},
      {"sequence": "CCAAGTCA", "PBM E-score": 0.317},
      {"sequence": "CCTCATGA", "PBM E-score": 0.16},
      {"sequence": "ACCTGACC", "PBM E-score": -0.13},
      {"sequence": "TAGCCGCA", "PBM E-score": -0.0712},
      {"sequence": "AATAGGAG", "PBM E-score": -0.113},
      {"sequence": "AAGATTCA", "PBM E-score": 0.37},
      {"sequence": "ATGCCGTA", "PBM E-score": -0.0237},
      {"sequence": "TAACTCAA", "PBM E-score": 0.263},
      {"sequence": "AAGGAGTC", "PBM E-score": 0.412},
      {"sequence": "TGGGCCCA", "PBM E-score": -0.123},
      {"sequence": "CACTTGCG", "PBM E-score": -0.0335},
      {"sequence": "GCGGCTAC", "PBM E-score": -0.0969},
      {"sequence": "GTCATACA", "PBM E-score": 0.374},
      {"sequence": "CGCTGGTA", "PBM E-score": -0.0555},
      {"sequence": "CGACTCGC", "PBM E-score": 0.361},
      {"sequence": "CTCTTGCA", "PBM E-score": 0.00318},
      {"sequence": "ATGGAGTG", "PBM E-score": -0.143},
      {"sequence": "TGGTCAAA", "PBM E-score": -0.0461},
      {"sequence": "ACCGAGTA", "PBM E-score": -0.0874},
      {"sequence": "CGTCATCC", "PBM E-score": -0.131},
      {"sequence": "AGGAATCC", "PBM E-score": -0.0672},
      {"sequence": "ACAACTGC", "PBM E-score": -0.0478},
      {"sequence": "ATCGAGTC", "PBM E-score": 0.389},
      {"sequence": "CTCGTAAC", "PBM E-score": 0.0792},
      {"sequence": "ATGCTTTG", "PBM E-score": -0.00054},
      {"sequence": "AGCTAAGG", "PBM E-score": -0.317},
      {"sequence": "GACACGCA", "PBM E-score": -0.104},
      {"sequence": "CACCTTGG", "PBM E-score": -0.142},
      {"sequence": "AAACGATG", "PBM E-score": -0.0198},
      {"sequence": "AATGACTG", "PBM E-score": 0.441},
      {"sequence": "ACACCAGG", "PBM E-score": -0.148},
      {"sequence": "GTCACGAA", "PBM E-score": 0.106},
      {"sequence": "ATGTCATC", "PBM E-score": -0.179},
      {"sequence": "TAGCCATA", "PBM E-score": 0.28},
      {"sequence": "CATCATTA", "PBM E-score": 0.161},
      {"sequence": "AGCATGAT", "PBM E-score": 0.26},
      {"sequence": "ACGCGACT", "PBM E-score": 0.376},
      {"sequence": "CCGACTAA", "PBM E-score": 0.358},
      {"sequence": "ATGACGTA", "PBM E-score": 0.0562},
      {"sequence": "GACTCCGC", "PBM E-score": 0.406},
      {"sequence": "AGCGGCGA", "PBM E-score": -0.0237},
      {"sequence": "CGTCACTC", "PBM E-score": -0.0803},
      {"sequence": "CTCAGTCC", "PBM E-score": 0.255},
      {"sequence": "ATAGTCCA", "PBM E-score": 0.213},
      {"sequence": "CCGTACGA", "PBM E-score": -0.0292},
      {"sequence": "ACCTGCGG", "PBM E-score": -0.208},
      {"sequence": "AGTACCAC", "PBM E-score": 0.0908},
      {"sequence": "CGATTCTA", "PBM E-score": 0.0229},
      {"sequence": "CTTGACAA", "PBM E-score": 0.113},
      {"sequence": "CCGTAGTC", "PBM E-score": 0.394},
      {"sequence": "TGCGGTAA", "PBM E-score": 0.0977},
      {"sequence": "CTTTAGTC", "PBM E-score": 0.416},
      {"sequence": "AGGCACAT", "PBM E-score": -0.117},
      {"sequence": "ACTTGACG", "PBM E-score": -0.0474},
      {"sequence": "AGTCACGA", "PBM E-score": 0.466},
      {"sequence": "CTGACCCC", "PBM E-score": -0.221},
      {"sequence": "CTCTCGAC", "PBM E-score": -0.0566},
      {"sequence": "ACGCGACG", "PBM E-score": -0.164},
      {"sequence": "ATTGGCTA", "PBM E-score": 0.0683},
      {"sequence": "CCGCTAGC", "PBM E-score": -0.334},
      {"sequence": "GATGAACC", "PBM E-score": 0.0652},
      {"sequence": "AGTCAATC", "PBM E-score": 0.426},
      {"sequence": "GACTCGCC", "PBM E-score": 0.371},
      {"sequence": "TACTAGTA", "PBM E-score": 0.216},
      {"sequence": "CGAAAAAA", "PBM E-score": 0.0432},
      {"sequence": "AGGATTCC", "PBM E-score": 0.0611},
      {"sequence": "CTTACTCC", "PBM E-score": 0.128},
      {"sequence": "GCCCATCC", "PBM E-score": -0.0789}
    ]}
  ]
}
